“And” between values parts separate entries of the source, which are not always exact repeats. Identical values can stand only once. About 83,000 compounds went through this panel and 20% of them were active in at least one assay; those are over-represented in the sample as a whole.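 48-hour exposure, single concentration, 96-well plates; percent growth endpoint where 0 means no net growth. Active: below 10.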 The source made the active and inactive calls.
Key:
Experiment in all cases: NCI-60 one-dose screen, 48 h (100 = growth as untreated, 0 = no growth, -100 = all killed)
Conditions in all cases: 10 µM unless noted
SK-MEL-2 melanoma = system: SK-MEL-2 melanoma
SN12C renal = system: SN12C renal
UO-31 renal = system: UO-31 renal
TK-10 renal = system: TK-10 renal
ACHN renal = system: ACHN renal
CAKI-1 renal = system: CAKI-1 renal
A498 renal = system: A498 renal
CCRF-CEM leukemia = system: CCRF-CEM leukemia
MOLT-4 leukemia = system: MOLT-4 leukemia
SR leukemia = system: SR leukemia
RPMI-8226 leukemia = system: RPMI-8226 leukemia
OVCAR-8 ovarian = system: OVCAR-8 ovarian
OVCAR-5 ovarian = system: OVCAR-5 ovarian
OVCAR-4 ovarian = system: OVCAR-4 ovarian
SK-OV-3 ovarian = system: SK-OV-3 ovarian
IGROV1 ovarian = system: IGROV1 ovarian
OVCAR-3 ovarian = system: OVCAR-3 ovarian
HS 578T breast = system: HS 578T breast
NCI/ADR-RES ovarian = system: NCI/ADR-RES ovarian
EKVX NSCLC = system: EKVX NSCLC

SMILES	growth (SK-MEL-2 melanoma)	growth (SN12C renal)	growth (UO-31 renal)	growth (TK-10 renal)	growth (ACHN renal)	growth (CAKI-1 renal)	growth (A498 renal)	growth (CCRF-CEM leukemia)	growth (MOLT-4 leukemia)	growth (SR leukemia)	growth (RPMI-8226 leukemia)	growth (OVCAR-8 ovarian)	growth (OVCAR-5 ovarian)	growth (OVCAR-4 ovarian)	growth (SK-OV-3 ovarian)	growth (IGROV1 ovarian)	growth (OVCAR-3 ovarian)	growth (HS 578T breast)	growth (NCI/ADR-RES ovarian)	growth (EKVX NSCLC)
CC(CN=Cc1ccccc1O)N=Cc1ccccc1O (stereo not drawn)	154% (inactive) and 102% (inactive)	90.4% (inactive) and 98.7% (inactive)	107% (inactive) and 80.3% (inactive)	110% (inactive) and 106% (inactive)	103% (inactive) and 93.8% (inactive)	93.6% (inactive) and 99.1% (inactive)	121% (inactive) and 105% (inactive)	92.3% (inactive) and 96.2% (inactive)	120% (inactive) and 93.3% (inactive)	100% (inactive)	-6.87% (active) and 94% (inactive)	106% (inactive) and 108% (inactive)	104% (inactive) and 95.5% (inactive)	109% (inactive) and 103% (inactive)	104% (inactive) and 86.4% (inactive)	-14.8% (active) and 112% (inactive)	97.4% (inactive) and 112% (inactive)	90.7% (inactive)	105% (inactive) and 101% (inactive)	
O=C(c1ccc(Cl)cc1)C(NCCO)c1ccc(Cl)cc1 (stereo not drawn)	102% (inactive)	99.6% (inactive) and 100% (inactive)	80.6% (inactive) and 83.8% (inactive)	105% (inactive) and 98.6% (inactive)	120% (inactive) and 102% (inactive)		92.7% (inactive) and 110% (inactive)	99.7% (inactive) and 129% (inactive)		92.8% (inactive) and 88.1% (inactive)	79.3% (inactive) and 113% (inactive)	99.2% (inactive) and 99.8% (inactive)	108% (inactive) and 99.5% (inactive)		107% (inactive) and 98.2% (inactive)	88.5% (inactive) and 91.7% (inactive)	104% (inactive) and 101% (inactive)	101% (inactive) and 117% (inactive)	98.1% (inactive) and 98% (inactive)	103% (inactive)
COc1ccc(S(=O)(=O)N2CCOCC2)cc1NC(=O)c1[nH]c(C)c2c1CCCCC2=O	105% (inactive) and 67.5% (inactive)	98.3% (inactive) and 64.4% (inactive)	90.5% (inactive) and 32% (inactive)	103% (inactive) and 28.5% (inactive)	107% (inactive) and 50.6% (inactive)	96.6% (inactive) and 15.7% (inactive)	93.5% (inactive) and -15.8% (active)	111% (inactive) and 58.9% (inactive)	104% (inactive) and 65.9% (inactive)	113% (inactive) and 64.4% (inactive)	104% (inactive) and 21.5% (inactive)	99.6% (inactive) and 61.7% (inactive)	102% (inactive) and 66.8% (inactive)	114% (inactive) and 59.2% (inactive)	103% (inactive)	108% (inactive) and 47.1% (inactive)	111% (inactive) and 68% (inactive)	91.8% (inactive) and 23.1% (inactive)	107% (inactive) and 79.1% (inactive)	
CCN1CCN(CCNc2nccc(-c3c(-c4cccc(O)c4)nc4sccn34)n2)S1(=O)=O	11.2% (inactive) and 27.5% (inactive)	75.8% (inactive) and 66.7% (inactive)	67.9% (inactive) and 58.3% (inactive)	92.8% (inactive)	47.5% (inactive) and 33.5% (inactive)	44.2% (inactive) and 34% (inactive)	74.2% (inactive) and 66.8% (inactive)	67.4% (inactive) and 62.1% (inactive)	89.7% (inactive) and 81.7% (inactive)	59.4% (inactive) and 36.2% (inactive)	69.3% (inactive) and 102% (inactive)	90% (inactive) and 68.3% (inactive)	87.2% (inactive) and 95.5% (inactive)	106% (inactive) and 77.7% (inactive)	38.4% (inactive) and 39.1% (inactive)	54% (inactive) and 57.5% (inactive)	92.9% (inactive) and 86.7% (inactive)	78% (inactive)	102% (inactive) and 103% (inactive)	
CC(C)Cc1ccc(C(C)C(=O)NCc2ccc(Cn3c(=O)sn(CCCCl)c3=O)cc2)cc1 (stereo not drawn)	103% (inactive) and -3.28% (active)	98.7% (inactive) and -60.5% (active)	77% (inactive) and -100% (active)	88% (inactive) and -91.9% (active)	97.3% (inactive) and -100% (active)	87.1% (inactive) and -86.6% (active)	87.8% (inactive) and 55.6% (inactive)	53.4% (inactive) and 3.84% (active)	90.4% (inactive) and 0.866% (active)	108% (inactive) and 3.82% (active)	99.8% (inactive) and -30.9% (active)	94.5% (inactive) and -3.85% (active)	105% (inactive) and -52.9% (active)	79.8% (inactive) and -94.2% (active)	107% (inactive) and 69.5% (inactive)	99.3% (inactive) and -79.1% (active)	98.2% (inactive) and -83.4% (active)	106% (inactive) and -11% (active)	99.4% (inactive) and -32.1% (active)	
CN(C)c1ccc2nc3ccc(N)cc3[n+](-c3ccccc3)c2c1	58.2% (inactive)	6.72% (active) and -36.4% (active)	62.1% (inactive) and 31% (inactive)	20.6% (inactive)	73.5% (inactive) and 30.8% (inactive)	94.2% (inactive) and -40.5% (active)	67.5% (inactive) and 41.8% (inactive)	24.6% (inactive) and 13.7% (inactive)	23% (inactive) and 0.316% (active)	18.6% (inactive) and 11% (inactive)	8.36% (active) and 13.7% (inactive)	19.4% (inactive) and -16.6% (active)	87.1% (inactive) and -46.4% (active)	29.2% (inactive) and 1.54% (active)	74.1% (inactive) and 30.9% (inactive)	12.8% (inactive) and 13.7% (inactive)	23.5% (inactive) and -18.1% (active)	31.7% (inactive) and 23.4% (inactive)	92% (inactive) and 26% (inactive)	
CCOC(=O)c1sc(N)nc1-c1ccccc1	95.9% (inactive)	104% (inactive)	85.4% (inactive)	99% (inactive)	93.7% (inactive)	103% (inactive)	94.5% (inactive)	97.7% (inactive)	96.1% (inactive)	90.2% (inactive)	99.1% (inactive)		90.9% (inactive)	106% (inactive)	93.7% (inactive)	101% (inactive)	108% (inactive)	106% (inactive)	104% (inactive)	
N#C/C(=C1C=C/C(=N/O)C(Br)=C/1)c1ccccc1	-22.3% (active)	32.7% (inactive)	36.7% (inactive)	45% (inactive)	24.5% (inactive)	15.1% (inactive)	63.7% (inactive)	4.04% (active)	18.5% (inactive)	7.83% (active)	6.28% (active)	1.66% (active)	52.2% (inactive)	42.1% (inactive)	29.1% (inactive)	4.78% (active)	-3.84% (active)	42.6% (inactive)	9.55% (active)	
COc1ccc(Cn2c(NCCN=C(N)N)nc(=O)n(Cc3ccc(F)cc3)c2=O)cc1	101% (inactive)	91.4% (inactive) and 68.8% (inactive)	77.7% (inactive) and 75.3% (inactive)	103% (inactive) and 104% (inactive)	97.7% (inactive) and 102% (inactive)	95.2% (inactive) and 86.5% (inactive)	92.1% (inactive) and 97.1% (inactive)	93.1% (inactive) and 87.4% (inactive)	84.6% (inactive) and 88.4% (inactive)	85.5% (inactive)	87.9% (inactive) and 92.2% (inactive)	101% (inactive) and 99.9% (inactive)	89.9% (inactive) and 95.8% (inactive)	101% (inactive) and 92.5% (inactive)	98.8% (inactive) and 96.2% (inactive)	90.3% (inactive) and 103% (inactive)	96.5% (inactive) and 104% (inactive)	87.5% (inactive) and 66.2% (inactive)	114% (inactive) and 103% (inactive)	

Reference: PubChem BioAssay (NCI)
